High-throughput results as filed in PubChem BioAssay.
Shown are actives, neighbours in structure and some others; about 1.3% of the full set was active somewhere.
SRC1 inh – SRC1 coactivator transcriptional activity inhibitors, primary screen, cell-based, luminescence; inhibition, % at 3.6 µM; HEK293 GAL4-SRC1 luciferase reporter; actives 0.12% (n = 360,000); AID 588354, 2011; Nuclear receptor coactivator 1 (Homo sapiens), Q15788;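 active means inhibition above the campaign mean plus 3 SD, with each screening campaign given its own cutoff, cut at about 60% in these data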;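 further: 0% = DMSO treated cells and 100% = gossypol at 36 µM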
SRC3 inh – SRC3 coactivator transcriptional activity inhibitors, primary screen, cell-based, luminescence; HEK293 GAL4-SRC3 luciferase reporter; inhibition, % at 3.6 µM; actives 0.17% (n = 360,000);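 active means inhibition above a per-campaign cutoff, the mean of all compounds plus 3 SD, cut at about 60% in these data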;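 further: 0% = DMSO-treated cells and 100% = gossypol-treated cells at 36 µM; higher means less SRC3-driven luciferase light from the GAL4 reporter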
NR2F2 inh – NR2F2 transcriptional activity inhibitors, primary screen, cell-based, luciferase reporter, HEK293T, luminescence; COUP transcription factor 2 (Homo sapiens), P24468; HEK293T NGFI-A luciferase reporter; inhibition, % at 8.6 µM; actives 0.7% (n = 370,000);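 active means inhibition above a per-plate cutoff, mean inhibition of test wells between control levels plus 3 SD, cut at about 38% in these data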;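 further: cells cotransfected with COUP-TFII expression vector driving the NGFI-A reporter; 0% = median of COUP-TF2 test wells and 100% = reporter-only cells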
Gli-Sufu antag – Gli-Sufu pathway antagonists, primary screen, luciferase luminescence, Sufu-KO-LIGHT cells, uHTS; inhibition, % at 5 µM; AID 588413, 2011; actives 0.74% (n = 340,000); Sufu-KO-LIGHT fibroblasts, Gli luciferase reporter luminescence;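 active means inhibition above about 55%, limit read from the data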;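 further: 0% = DMSO-treated cells and 100% = wells with medium but no cells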
NCOA2 inhibitor – inhibition of GAL4-SRC2 driven luciferase reporter, primary screen, SRC2 inhibitor project, cell-based, luminescence; Nuclear receptor coactivator 2 (Homo sapiens), Q15596; HEK293 GAL4-SRC2 luciferase reporter; inhibition, % at 9 µM; actives 0.17% (n = 370,000);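 active means inhibition above the mean inhibition of all tested compounds plus 3 SD, set per campaign, cut at about 52% in these data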;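 further: 0% = DMSO treated cells and 100% = cells given Gossypol at 36 µM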
LRH-1 inv ag – LRH-1 (NR5A2) inverse agonists, primary screen, cell-based, luminescence, HEK293T, StAR-luciferase reporter | LRH-1 transfected, 24 h | AID 602396, 2012 | actives 0.13% (n = 360,000) | inhibition, % at 3.6 µM;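 active means inhibition above the mean inhibition of all tested compounds plus 3 SD, cut at about 73% in these data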;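 further: 0% = DMSO wells and 100% = reporter-only cells lacking LRH-1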
Gal4-VP16 ctr – Gal4-VP16 luciferase reporter inhibitors, counter-screen for COUP-TFII antagonist project, cell-based, luminescence, HEK293; shares compounds with NR2F2 inh; inhibition, % at 8.5 µM; actives 25% (n = 2,500); in the data active means inhibition above about 13%
NR2F2 inh conf – NR2F2 transcriptional activity inhibitors, confirmation, cell-based, luciferase reporter, HEK293, triplicate; shares compounds with NR2F2 inh; HEK293 NGFI-A luciferase reporter, luminescence; inhibition, % at 8.5 µM; actives 45% (n = 2,500); AID 687008, 2013;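 active means mean inhibition over three repeats above a set limit taken from the earlier primary screen, cut at about 38% in these data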;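 further: 100% = cells given the luciferase reporter alone without the COUP-TF2 vector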
Numbers without * were called inactive; . = no result shown.

SMILES	SRC1 inh	SRC3 inh	NR2F2 inh	Gli-Sufu antag	NCOA2 inhibitor	LRH-1 inv ag	Gal4-VP16 ctr	NR2F2 inh conf
O=C(/C(=C\c1ccccc1)c1nc2ccccc2[nH]1)c1ccc(Cl)cc1	-41	26	-29	-36	-6	-71	.	.
O=C(Cc1csc(Nc2nc(=S)[nH]c3ccccc23)n1)NCc1ccc(Cl)cc1	-13	7	.	.	.	-24	.	.
O=C(NNC(=O)c1ccccc1O)c1ccc(Cl)c(S(=O)(=O)N2CCc3ccccc32)c1	28	19	48*	63*	-9	16	0	39*
COc1ccc(-c2noc(CCCC(=O)Nc3ccc(C(N)=O)cc3)n2)cc1	15	22	55*	43	65*	5	39*	13
Cc1ccnc(OC(C(=O)O)C(OCc2ccccc2)(c2ccccc2)c2ccc(C(F)(F)F)cc2)n1 (stereo not drawn)	8	35	47*	10	-30	19	6	14
CN1CCC(=C2c3ccccc3CCc3sccc32)CC1	9	20	.	35	.	-6	.	.
Cc1cc(C(=O)CSc2ccc(F)cc2)cc(C)c1OC(=S)N(C)C	63*	51	73*	-8	51	55	57*	85*
O=C(NC1CCCc2c1cnn2-c1ccccc1F)c1ccccc1N1CCOCC1 (stereo not drawn)	3	-6	15	.	5	-7	.	.
O=C1c2cccnc2C(=O)N1CO	0	13	1	4	-36	1	.	.
CCc1c(-c2ccc(OC)cc2)ncn1CCc1ccccc1OC	.	.	15	.	-8	.	.	.
NS(=O)(=O)c1ccc(Oc2ccc(S(N)(=O)=O)cc2)cc1	3	-8	8	19	7	-6	.	.
CC(C)(C)NCC(=Cc1ccccc1)C(=O)c1ccccc1	51	56	72*	17	68*	82*	48*	80*
COc1ccc2c(c1)nc(SCC(C)O)n2C (stereo not drawn)	-32	-6	-17	-7	-23	2	.	.
COc1ccc(-c2csc3ncnc(NCCCO)c23)cc1	67*	59	44*	-2	20	24	14*	24
Nc1[nH]c(C(=O)c2ccccc2)c(-c2cccc3ccccc23)c1C(=O)c1cccs1	.	.	-11	.	8	.	.	.
FC(F)(F)c1cnc(NNC(=S)Nc2ccccc2Cl)c(Cl)c1	6	30	42*	26	-11	7	18*	14
CCOc1cc(/C=C2\COc3ccccc3C2=O)cc(Br)c1OCC(=O)N(C)C	35	42	38*	14	57*	25	4	28
COc1cccc(CNc2nc3cc(-c4cnn(Cc5ccccc5)c4)sc3c(=O)n2C)c1	14	34	79*	.	-7	44	17*	54*
O=c1c(Cl)c(N2CCCCC2)cnn1-c1nc2ccccc2[nH]1	8	30	56*	25	32	-28	-40	-15
CCCCCCC(=O)N(O)C1CC(=O)N(c2ccc(F)cc2)C1=O (stereo not drawn)	2	27	38*	-5	28	-2	-4	44*
CCCCc1ccc(N=N/C(C(=O)Nc2ccccc2OC)=C(/C)O)cc1	-1	-7	-11	3	11	-20	.	.
Cc1ccc(NC(=O)CN2C(=O)CCSc3ccccc32)c(C)c1	.	.	-9	.	-18	.	.	.
CN(CC(=O)Nc1ccc(Cl)c(C(F)(F)F)c1)C(=O)Cc1n[nH]c(=O)c2ccccc12	-13	16	46*	11	28	-22	-5	10
C(=N\Nc1ccc2ccccc2n1)/c1ccc2c(c1)OCCO2	60	57	64*	41	52	43	38*	70*
CCOC(=O)c1c(NC(=S)Nc2ccccc2)sc(C)c1C	-11	5	3	-8	6	5	.	.
SMILES	SRC1 inh	SRC3 inh	NR2F2 inh	Gli-Sufu antag	NCOA2 inhibitor	LRH-1 inv ag	Gal4-VP16 ctr	NR2F2 inh conf
Cc1cccc(NC(=O)CSc2nc3ccccc3c(=O)n2C)c1	18	3	41*	43	19	-3	6	31
CCCCOC(=O)c1ccc(NC(=O)Nc2ccc(OC)c(OC)c2)cc1	-17	9	1	8	1	-2	.	.
COC(=O)[C@]12C[C@H](CC(=O)NCCc3ccccc3OC)C(=O)N(Cc3ccc4c(c3)OCO4)C1=C[C@H](C(C)(C)C)O[C@@H]2C	.	.	15	.	3	.	.	.
CCOC(=O)c1cccc(NS(=O)(=O)c2ccc(NC(C)=O)cc2)c1	39	34	39*	16	44	16	7	22
COc1ccc(C[C@H](N)C(=O)N[C@H]2[C@@H](O)[C@H](n3cnc4c(N(C)C)ncnc43)O[C@@H]2CO)cc1	94*	95*	99*	90*	86*	102*	48*	97*
COc1cc(CCC(C)=O)ccc1OC(=O)c1c(-c2c(F)cccc2Cl)noc1C	.	.	1	.	-27	.	.	.
Cc1csc(NC(=O)c2cccnc2Cl)n1	-44	-43	-7	-35	-37	-43	.	.
Cc1cc(C(=O)Nc2cnc3ccccc3c2)ccc1[N+](=O)[O-]	-84	-81	-43	-63	-43	-183	.	.
COc1ccccc1NC(=O)c1c(Nc2ccccc2C)sc(C(=O)Nc2cccc(Cl)c2)c1N	17	27	38*	8	5	26	4	61*
C[C@@H]1CN([C@@H](C)CO)C(=O)CCCn2cc(nn2)CO[C@H]1CN(C)C(=O)c1ccncc1	.	.	1	.	-8	.	.	.
O=C(Nc1ccc(CN2CCOCC2)cc1)c1ccc(-c2cccc(Cl)c2)o1	3	16	62*	14	-3	-9	-18	-6
C#CCOc1ccc(C2C3=C(COC3=O)Nc3cc4c(cc32)OCO4)cc1OC (stereo not drawn)	-14	-1	-53	-19	15	-8	.	.
O=C(COc1ccc2ccccc2c1Br)Nc1ccncc1	-86	-29	51*	-2	-18	-19	-79	-2
